RecA splice inh – Mtb RecA intein splicing inhibitors, primary screen, biochemical, fluorescence, HTS | cell-free RecA intein splicing | inhibition, % (concentration not given with the values) | 290,000 tested, 0.75% active; in the data active = inhibition above about 30%;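 also: 0% = vehicle wells and 100% = reference inhibitor control wells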
CCHF vOTU inh-1 – CCHFV vOTU protease inhibitors, primary screen, biochemical, Pep-AMC substrate, fluorescence. Crimean-Congo hemorrhagic fever virus L polyprotein viral ovarian tumor (vOTU) protease …. inhibition, % at 11.5 µM. 370,000 tested, 0.55% active; also: 0% = vehicle wells with enzyme and 100% = no enzyme wells
BJeLR viability – MLPCN primary cell-based screen for lethality selective to Ras in HRASV12 cells | inhibition, % (no concentration beside the values) | BJeLR (HRASV12) viability, CellTiter-Glo ATP luminescence, 48 h | 300,000 tested, 0.17% active | AID 1554, 2009; in the data active = inhibition above about 50%
Sa ugtP lethal – growth inhibition of ugtP-null S. aureus, primary screen, RN4220 ugtP deletion, OD600; 16 h; growth inhibition, % (no concentration beside the values); 330,000 tested, 0.54% active; in the data active = growth inhibition above about 68%;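 also: plate controls were untreated wells for no effect and antibiotic for full effect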
Mtb hypoxia inh – PubChem AID 1159583; M. tuberculosis hypoxia-regulated fluorescent reporter, fluorescence; 300,000 tested, 0.1% active; fluorescence inhibition, % (no concentration beside the values); in the data active = fluorescence inhibition mostly above about 23%, no sharp cut-off; inactive = mostly below about 17%
RN4220 kill – growth inhibition of S. aureus RN4220, primary screen, OD600. 330,000 tested, 0.33% active. 16 h. inhibition, % (test concentration not listed). AID 1259311, 2017; in the data active = inhibition above about 85%;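 also: plate controls were untreated cells for no effect and reference antibiotic for full effect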
GFP chromophore – counter-screen: blocks GFP chromophore formation, dose response, counter-screen, biochemical, fluorescence, homogeneous; 2,100 tested, 83% active; EC50, µM; cell-free GFP chromophore formation; AID 434968, 2010; shares compounds with RecA splice inh; call rule not given here
CCHF vOTU inh-2 – CCHFV vOTU protease inhibitors, confirmation, biochemical, Pep-AMC substrate, fluorescence; shares compounds with CCHF vOTU inh-1; Recombinant CCHFV vOTU; inhibition, % at 11.5 µM; 1,900 tested, 17% active
An asterisk follows results filed as active; / = no result shown. Rows were chosen to be rich in hits. Some 1.6% of all compounds tested hit in one or more screens of this group. Rule as the data show it, unless noted: active = inhibition above about 30%; inactive = the rest.

SMILES	RecA splice inh	CCHF vOTU inh-1	BJeLR viability	Sa ugtP lethal	Mtb hypoxia inh	RN4220 kill	GFP chromophore	CCHF vOTU inh-2
COc1cc(/C=C2\C(=O)N(c3ccc(S(N)(=O)=O)cc3)N=C2C)ccc1OC(=O)c1ccco1	93*	48*	3	15	8	8	20*	-3
O=[N+]([O-])c1cc([N+](=O)[O-])c2c(=Nc3ccccc3)n(-c3ccccc3)n(O)c2c1	74*	31*	3	47	23	41	4.1*	1
Cc1csc(N/N=C/c2ccc(O)c([N+](=O)[O-])c2)n1	2	9	4	/	/	/	/	/
O=c1c2cc(Cl)ccc2nc(-c2ccc([N+](=O)[O-])cc2)n1O	1	1	0	-6	-5	8	/	/
CCCc1c(C(=O)NN=Cc2ccccc2OCc2ccc(F)cc2)nnn1-c1nonc1N	/	/	/	-1	2	1	/	/
CCCSc1ccc(C2C3C(=O)N(CC)C(=O)C3[C@]3(C(=O)OC)CCCCN23)cc1OC (some centres not stated)	/	/	/	3	17	10	/	/
O=c1cc(-c2ccccc2)oc2cccc(O)c12	/	-7	/	/	/	/	/	/
Cc1[nH]n(-c2ccccc2)c(=O)c1C(c1ccc(C(=O)O)cc1)c1c(C)[nH]n(-c2ccccc2)c1=O	96*	71*	4	-6	1	-1	1.2*	-11
CCCCOc1ccc(CCN)cc1Cl	-5	-14	-7	0	13	4	/	/
Cc1c(C)c2c(C)[nH]nc2oc1=O	2	8	2	1	3	2	/	/
CC1(OC(=O)C2CCCC2)C(=O)C=C2C=C(c3ccsc3)N(CCCCO)C=C2C1=O (configuration not stated)	10	30*	3	-5	7	5	/	34*
Cc1nn(-c2ccccc2)c(Cl)c1C=NNC(=O)c1ccccc1F	/	/	/	1	-7	4	/	/
CCOc1cc(/C=N/NC(=S)Nc2ccccc2C(F)(F)F)ccc1OCC(=O)N1CCOCC1	2	30*	-11	/	/	/	/	-2
C[N+](C)(C)CCOP(=O)(O)OP(=O)([O-])OCC1OC(n2ccc(N)nc2=O)C(O)C1O (configuration not stated)	/	/	/	1	9	6	/	/
Cc1[nH]n(-c2ccccc2)c(=O)c1C(c1cccc([N+](=O)[O-])c1O)c1c(C)[nH]n(-c2ccccc2)c1=O	93*	33*	-7	-1	13	8	1.3*	-17
C#CCOc1ccc(/C=C2/C(=O)N(c3cccc(C(=O)O)c3)N=C2C)cc1OC	71*	35*	2	/	/	/	3.4*	-15
CCN(CC)S(=O)(=O)c1ccc(N2CCOCC2)c(NC(=O)c2cc(-c3ccccn3)nc3ccccc23)c1	6	8	8	7	-9	-6	/	/
COc1cc2c(cc1OC)CN(CC(=O)Nc1ccc(C)cc1)CC2	-3	30*	-2	2	8	2	/	-22
O=C1C(Cc2ccccc2)NCC=CCC(c2ccco2)N1Cc1ccccc1 (configuration not stated)	/	/	/	15	9	16	/	/
Cc1[nH]n(-c2ccccc2)c(=O)c1C(c1cccc([N+](=O)[O-])c1)c1c(C)[nH]n(-c2ccccc2)c1=O	85*	41*	-5	10	11	-2	4.8*	-13
CCCNC1=C(N(C(C)=O)c2cccc(F)c2)C(=O)c2ccccc2C1=O	63*	70*	44	20	8	22	15*	46*

Source: PubChem BioAssay (several laboratories)
